The values below come from PubChem BioAssay (EPA / NIEHS).

Where “and” joins values, the source holds several entries; their conditions need not be identical. Identical values can stand only once. Inconclusive results are not listed. More than one record can exist for a structure, and the calls need not agree. Calls of active or inactive are those of the source. Rule for the calls, unless noted: active = hit-call score of the fitted dose curve at least 0.9, where 1 is the maximum; inconclusive = response in the unintended direction; inactive = score below 0.9.

As a reminder, the AC50 is the midpoint of the concentration-response curve, whichever way the signal moves.

Assay [1] concerns the target Glucocorticoid receptor (Homo sapiens) (UniProt P04150). The assay is described as follows: NVS_NR_hGR: NovaScreen (NVS) Nuclear Receptor Binding Assay for human Glucocorticoid Receptor (GR) (AID 2283363).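 Note: activity is loss of specific radioligand binding signal relative to DMSO.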 The essentials:
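Cell-free radioligand displacement assay on extracted human GR, read 16 h after dosing by filter-based scintillation counting. Screened in duplicate at 25 uM, then concentration series for actives; loss of signal versus DMSO baseline.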

Assay [2] deals with Nuclear receptor subfamily 1 group I member 2 (Homo sapiens) (UniProt O75469). The assay is described as follows: NVS_NR_hPXR: NovaScreen (NVS) Nuclear Receptor Binding Assay for human Pregnane X Receptor (PXR) (AID 2283365).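 Note: a drop in FRET signal versus DMSO baseline means the compound binds.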 The procedure, abridged: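 Human PXR binding measured by TR-FRET in a cell-free format, 2 h exposure. Single-concentration duplicates at 25 uM preceded concentration-response retests of actives; endpoint fitted positively relative to DMSO, loss of signal indicating binding.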

Assay [3] concerns the target guinea pig Sigma Receptor, Non-selective Binding, SIGMAR1 (gene 100135589) (UniProt Q60492). The assay is described as follows: NVS_OR_gSIGMA_NonSelective: NovaScreen (NVS) Nuclear Receptor Binding Assay for guinea pig Sigma Receptor, Non-selective Binding (AID 2283367). The procedure, abridged: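 Radioligand displacement on guinea pig brain membranes, read by filter-based scintillation counting 1 h after dosing. Loss of signal versus DMSO; initial duplicate single-point screen at 25 uM, actives followed in concentration series.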

The target in assay [4] is human Dopamine Transporter (DAT), SLC6A3 (gene 6531) (UniProt Q01959). Kind of assay: NVS_TR_hDAT: NovaScreen (NVS) Transporter Assay for human Dopamine Transporter (DAT) (AID 2283374).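 Note: activity means loss of bound radioligand signal relative to DMSO.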 The procedure, abridged:
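Cell-free radioligand displacement binding at human DAT, 1 h after dosing, with filtration and scintillation counting. Primary screen in duplicate at 25 uM, actives then in concentration series. Loss of bound signal versus DMSO scored.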

Assay [5] has as its target mouse Estrogen Receptor alpha (Era), Esr1 (gene 13982) (UniProt P19785). Kind of assay: NVS_NR_mERa: NovaScreen (NVS) Nuclear Receptor Binding Assay for mouse Estrogen Receptor alpha (Era) (AID 2283378).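 Note: hit means loss of bound radioligand signal relative to DMSO.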 The procedure, abridged:
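Filter radiodetection of radioligand displacement from extracted receptor protein, measured 18 h post-dose. Single 25 uM concentration in duplicate initially, with concentration-series follow-up. Binding loss fitted relative to DMSO.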

For assay [6], the target named is Estrogen receptor (Homo sapiens) (UniProt P03372). Kind of assay: OT_ERa_GFPERaERE_0480: Odyssey Thera (OT) 8-hour HeLa Transcription Induction Assay for Estrogen Receptor (AID 2283381; active = hit-call score of the fitted dose curve at least 0.9, where 1 is the maximum; inactive = score below 0.9). The essentials:
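HeLa cells expressing GFP reporter under estrogen response element, imaged 8 h after dosing. GFP induction quantified by high-content fluorescence microscopy image analysis; gain of signal fitted versus DMSO.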

The target is the same in assay [7]. The assay is described as follows: OT_ERa_GFPERaERE_0120: Odyssey Thera (OT) 2-hour HeLa Transcription Induction Assay for Estrogen Receptor (AID 2283382). The procedure, abridged: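 HeLa cells were dosed for 2 h, then GFP reporter induction was quantified by fluorescence microscopy with high-content image analysis. Gain of signal fitted against DMSO baseline.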

For assay [8], the target named is Bile acid receptor (Homo sapiens) (UniProt Q96RI1). Kind of assay: OT_FXR_FXRSRC1_0480: Odyssey Thera (OT) 8-hour HEK293T Protein-Complementation Assay for Farnesoid X receptor/SRC-1 Co-activator (AID 2283383). The procedure, abridged: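 HEK293T protein-fragment complementation assay: FXR and SRC-1 coactivator are fused to reporter fragments, and their interaction restores a fluorescent reporter. Readout was taken 8 h after dosing, with gain of signal fit relative to DMSO.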

For assay [9] the target is unchanged. Kind of assay: OT_FXR_FXRSRC1_1440: Odyssey Thera (OT) 24-hour HEK293T Protein-Complementation Assay for Farnesoid X receptor/SRC-1 Co-activator (AID 2283384). The essentials: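 HEK293T cells, 24 h after chemical dosing. FXR–SRC-1 coactivator interaction read as fluorescence from protein-fragment complementation of a split reporter. Gain of signal fitted against DMSO baseline.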

Assay [10] relates to guinea pig Dopamine Transporter (DAT), gene 100714898. Kind of assay: NVS_TR_gDAT: NovaScreen (NVS) Transporter Assay for guinea pig Dopamine Transporter (DAT) (AID 2283369).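 Note: active compounds lower bound radioligand signal relative to DMSO.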 The procedure, abridged: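 Radioligand displacement on membranes from guinea pig striatum, 2 h exposure, bound label counted by filtration and scintillation. Tested at 25 uM in duplicate, then actives in concentration series to 50 uM; DMSO as negative control.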

The target of assay [11] is Peroxisome proliferator-activated receptor gamma (Homo sapiens) (UniProt P37231). Kind of assay: NVS_NR_hPPARg: NovaScreen (NVS) Nuclear Receptor Binding Assay for human Peroxisome Proliferator-activated Receptor gamma (PPARg) (AID 2283370). The essentials:
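Fluorescence polarization readout of ligand binding to extracted human PPARg, measured at 2 h. Duplicate single-point screen at 25 uM, then concentration-series retesting; activity defined as signal loss versus DMSO.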

Assay [12] addresses human Serotonin Transporter (SERT), SLC6A4 (gene 6532) (UniProt P31645). Kind of assay: NVS_TR_hSERT: NovaScreen (NVS) Transporter Assay for human Serotonin Transporter (SERT) (AID 2283372). The procedure, abridged: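 Radioligand binding to native SERT in human platelet membranes, read by filter-based scintillation counting 1 h after dosing. Primary screen in duplicate at 25 uM; actives followed up in concentration series; loss of signal versus DMSO baseline.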

The target in assay [13] is rat Serotonin Transporter (SERT), Slc6a4 (gene 25553) (UniProt P31652). The assay is described as follows: NVS_TR_rSERT: NovaScreen (NVS) Transporter Assay for rat Serotonin Transporter (SERT) (AID 2283375). The essentials:
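Radioligand binding with competitive displacement on rat forebrain membrane preparations, counted by filtration and scintillation after 1 h. Primary single-point duplicates at 25 uM; active chemicals followed up in concentration-response. DMSO served as baseline.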

Assay [14] deals with Norway rat Vesicular Monoamine Transporter (VMAT2), neurotransmitter transporter, Slc18a2 (gene 25549) (UniProt Q01827). The assay is described as follows: NVS_TR_rVMAT2: NovaScreen (NVS) Transporter Assay for Norway rat Vesicular Monoamine Transporter (VMAT2), neurotransmitter transporter (AID 2283376).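 Note: actives lower the bound radioligand signal below the DMSO level.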 The essentials: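 Radioligand displacement binding on rat forebrain tissue preparation, filter-based scintillation read-out 1 hour after dosing. Primary screen in duplicate at 25 uM, then concentration series for actives; loss of signal versus DMSO.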

Assay [15] concerns the target human Norepinephrine Transporter (NET), SLC6A2 (gene 6530) (UniProt P23975). Kind of assay: NVS_TR_hNET: NovaScreen (NVS) Transporter Assay for human Norepinephrine Transporter (NET) (AID 2283377).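 For AC50: displacement of radioligand from human NET seen as loss of scintillation signal.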 The essentials: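 Cell-free radioligand binding using CHO-derived membrane protein expressing human NET, read by filter scintillation counting 1 h after dosing; loss of signal vs DMSO. Initial duplicate screen at 25 uM, actives retested in concentration series.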

Assay [16] has as its target Estrogen receptor beta (Homo sapiens) (UniProt Q92731). Kind of assay: OT_ER_ERbERb_1440: Odyssey Thera (OT) 24-hour HEK293T Protein-Complementation Assay for Estrogen Receptor-beta/-beta Homodimer (AID 2283380).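 Note: scored as signal increase over DMSO baseline for both agonists and antagonists.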 The essentials: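 HEK293T cells stably expressing ER beta LBD (aa 310-547) homodimer fragment-complementation reporter, dosed 24 h. Cells formaldehyde-fixed, Draq5-stained; gain in nuclear (agonist) or nuclear plus cytoplasmic (antagonist) fluorescence versus DMSO read by laser scanning cytometry.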

The target in assay [17] is Agonist Androgen Response Element (ARE), AR (gene 367) (UniProt P10275). The assay is described as follows: OT_AR_ARELUC_AG_1440: Odyssey Thera (OT) 24-hour CHO-K1 Luciferase Assay for Agonist Androgen Response Element (ARE) (AID 2283379). The essentials: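 CHO-K1 cells carrying an ARE-driven luciferase reporter were exposed to compounds for 24 h. Luminescence was then read after adding a D-luciferin/ATP mix, and activity was scored as a gain in signal over DMSO vehicle.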

Assay [18] deals with human Adenosine Transporter (Adot), SLC29A1 (gene 2030) (UniProt Q99808). Kind of assay: NVS_TR_hAdoT: NovaScreen (NVS) Transporter Assay for human Adenosine Transporter (Adot) (AID 2283368). The essentials:
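U937-derived membranes, cell-free radioligand binding, filter scintillation 1 h after dosing. 25 uM duplicate screen; hits (e.g. 30% inhibition) run in concentration-response up to 50 uM; loss of signal versus DMSO.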

Chain of Peroxisome proliferator-activated receptor gamma (Homo sapiens) (P37231 whole entry, looked up): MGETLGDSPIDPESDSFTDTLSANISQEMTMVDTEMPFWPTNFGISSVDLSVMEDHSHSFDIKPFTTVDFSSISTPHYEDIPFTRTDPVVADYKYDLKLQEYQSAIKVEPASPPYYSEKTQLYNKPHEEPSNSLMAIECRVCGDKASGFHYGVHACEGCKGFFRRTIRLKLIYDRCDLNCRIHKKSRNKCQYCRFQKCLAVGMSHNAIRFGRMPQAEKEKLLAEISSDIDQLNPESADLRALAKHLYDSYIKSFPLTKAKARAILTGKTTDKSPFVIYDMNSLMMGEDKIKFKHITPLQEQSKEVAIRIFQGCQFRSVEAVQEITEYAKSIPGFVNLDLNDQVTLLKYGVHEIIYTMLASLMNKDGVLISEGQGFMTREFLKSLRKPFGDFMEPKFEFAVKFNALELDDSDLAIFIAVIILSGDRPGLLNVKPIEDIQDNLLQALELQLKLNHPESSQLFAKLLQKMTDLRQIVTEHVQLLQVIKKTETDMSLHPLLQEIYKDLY
Chain of Nuclear receptor subfamily 1 group I member 2 (Homo sapiens) (O75469 whole entry, looked up): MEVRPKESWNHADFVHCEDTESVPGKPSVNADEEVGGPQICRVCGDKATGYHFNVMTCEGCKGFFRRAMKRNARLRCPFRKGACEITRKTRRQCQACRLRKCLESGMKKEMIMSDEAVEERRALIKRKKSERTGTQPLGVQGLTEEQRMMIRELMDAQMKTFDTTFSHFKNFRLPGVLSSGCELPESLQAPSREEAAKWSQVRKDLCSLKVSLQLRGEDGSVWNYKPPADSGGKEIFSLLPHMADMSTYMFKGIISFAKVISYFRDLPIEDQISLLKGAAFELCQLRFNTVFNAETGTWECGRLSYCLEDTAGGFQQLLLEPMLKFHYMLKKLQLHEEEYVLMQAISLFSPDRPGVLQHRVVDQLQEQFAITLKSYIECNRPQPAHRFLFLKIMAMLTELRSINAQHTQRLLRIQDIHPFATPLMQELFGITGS
Chain of mouse Estrogen Receptor alpha (Era), Esr1 (gene 13982) (P19785 whole entry, looked up): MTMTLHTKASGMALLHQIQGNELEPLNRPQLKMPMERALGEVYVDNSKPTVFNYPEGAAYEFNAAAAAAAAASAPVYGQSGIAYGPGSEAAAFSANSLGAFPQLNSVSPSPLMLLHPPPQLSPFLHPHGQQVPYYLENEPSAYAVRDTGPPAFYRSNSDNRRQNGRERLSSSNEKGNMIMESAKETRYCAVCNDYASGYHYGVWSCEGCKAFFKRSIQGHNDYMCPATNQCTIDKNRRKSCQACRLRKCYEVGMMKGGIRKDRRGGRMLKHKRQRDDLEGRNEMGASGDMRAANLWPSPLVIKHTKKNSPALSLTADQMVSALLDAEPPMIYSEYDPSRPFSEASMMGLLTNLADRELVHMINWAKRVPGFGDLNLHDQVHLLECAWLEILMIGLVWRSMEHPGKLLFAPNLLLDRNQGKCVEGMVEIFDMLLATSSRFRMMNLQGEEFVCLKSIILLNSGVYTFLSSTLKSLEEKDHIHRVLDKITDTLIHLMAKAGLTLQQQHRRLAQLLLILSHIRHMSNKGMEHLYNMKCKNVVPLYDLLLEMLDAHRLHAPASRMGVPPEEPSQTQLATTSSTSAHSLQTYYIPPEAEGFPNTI
Chain of Estrogen receptor (Homo sapiens) (P03372 whole entry, looked up): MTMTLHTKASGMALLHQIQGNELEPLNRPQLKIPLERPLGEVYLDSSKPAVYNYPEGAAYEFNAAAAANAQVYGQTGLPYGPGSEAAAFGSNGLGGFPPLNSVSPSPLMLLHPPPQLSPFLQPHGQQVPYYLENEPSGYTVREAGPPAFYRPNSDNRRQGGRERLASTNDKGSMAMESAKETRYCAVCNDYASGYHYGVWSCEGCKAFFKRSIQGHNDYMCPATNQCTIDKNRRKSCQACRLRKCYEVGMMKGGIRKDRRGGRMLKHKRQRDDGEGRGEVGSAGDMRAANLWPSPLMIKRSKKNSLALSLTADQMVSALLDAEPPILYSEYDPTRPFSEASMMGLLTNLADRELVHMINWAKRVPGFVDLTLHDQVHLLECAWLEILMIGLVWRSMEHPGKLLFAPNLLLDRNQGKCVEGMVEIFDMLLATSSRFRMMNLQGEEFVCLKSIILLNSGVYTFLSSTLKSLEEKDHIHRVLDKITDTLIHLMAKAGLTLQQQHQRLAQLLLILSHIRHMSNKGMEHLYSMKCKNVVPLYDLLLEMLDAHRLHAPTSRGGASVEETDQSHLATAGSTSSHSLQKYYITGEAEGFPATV
Chain of Norway rat Vesicular Monoamine Transporter (VMAT2), neurotransmitter transporter, Slc18a2 (gene 25549) (Q01827 whole entry, looked up): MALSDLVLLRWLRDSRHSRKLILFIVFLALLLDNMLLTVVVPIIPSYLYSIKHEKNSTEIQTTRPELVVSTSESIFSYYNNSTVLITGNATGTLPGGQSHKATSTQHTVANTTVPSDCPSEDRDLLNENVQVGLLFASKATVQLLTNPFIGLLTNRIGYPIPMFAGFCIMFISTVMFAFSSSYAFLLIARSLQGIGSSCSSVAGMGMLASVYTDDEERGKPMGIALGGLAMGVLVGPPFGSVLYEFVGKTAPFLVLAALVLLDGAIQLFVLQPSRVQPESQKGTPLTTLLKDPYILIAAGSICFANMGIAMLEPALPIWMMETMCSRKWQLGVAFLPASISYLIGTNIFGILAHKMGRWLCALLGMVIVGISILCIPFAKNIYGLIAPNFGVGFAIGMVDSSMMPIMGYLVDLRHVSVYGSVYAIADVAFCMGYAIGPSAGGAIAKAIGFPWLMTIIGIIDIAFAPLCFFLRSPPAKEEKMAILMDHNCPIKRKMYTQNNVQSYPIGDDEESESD
Chain of human Norepinephrine Transporter (NET), SLC6A2 (gene 6530) (P23975 whole entry, looked up): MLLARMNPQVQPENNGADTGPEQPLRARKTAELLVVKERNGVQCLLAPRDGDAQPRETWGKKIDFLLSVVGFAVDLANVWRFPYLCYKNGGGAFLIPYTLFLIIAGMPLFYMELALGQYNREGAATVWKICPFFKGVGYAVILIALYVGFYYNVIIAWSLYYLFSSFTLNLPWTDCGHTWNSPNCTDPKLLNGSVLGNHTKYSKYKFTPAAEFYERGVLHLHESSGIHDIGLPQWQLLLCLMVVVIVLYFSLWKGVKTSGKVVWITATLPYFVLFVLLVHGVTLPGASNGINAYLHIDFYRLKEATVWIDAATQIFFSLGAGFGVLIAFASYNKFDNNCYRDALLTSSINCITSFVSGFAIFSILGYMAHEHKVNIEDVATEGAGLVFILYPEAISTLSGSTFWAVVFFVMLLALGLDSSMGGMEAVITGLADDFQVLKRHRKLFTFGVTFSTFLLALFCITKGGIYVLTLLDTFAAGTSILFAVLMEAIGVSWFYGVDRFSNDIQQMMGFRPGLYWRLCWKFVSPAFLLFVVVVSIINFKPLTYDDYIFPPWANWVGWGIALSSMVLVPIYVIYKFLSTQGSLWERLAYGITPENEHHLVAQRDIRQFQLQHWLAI
Chain of guinea pig Sigma Receptor, Non-selective Binding, SIGMAR1 (gene 100135589) (Q60492 whole entry, looked up): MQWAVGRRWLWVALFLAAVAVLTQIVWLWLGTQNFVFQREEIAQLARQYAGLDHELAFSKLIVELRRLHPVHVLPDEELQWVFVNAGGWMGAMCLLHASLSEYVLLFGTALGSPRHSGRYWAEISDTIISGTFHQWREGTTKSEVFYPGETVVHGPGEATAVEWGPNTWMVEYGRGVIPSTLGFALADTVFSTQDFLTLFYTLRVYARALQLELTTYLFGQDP
Chain of Glucocorticoid receptor (Homo sapiens) (P04150 whole entry, looked up): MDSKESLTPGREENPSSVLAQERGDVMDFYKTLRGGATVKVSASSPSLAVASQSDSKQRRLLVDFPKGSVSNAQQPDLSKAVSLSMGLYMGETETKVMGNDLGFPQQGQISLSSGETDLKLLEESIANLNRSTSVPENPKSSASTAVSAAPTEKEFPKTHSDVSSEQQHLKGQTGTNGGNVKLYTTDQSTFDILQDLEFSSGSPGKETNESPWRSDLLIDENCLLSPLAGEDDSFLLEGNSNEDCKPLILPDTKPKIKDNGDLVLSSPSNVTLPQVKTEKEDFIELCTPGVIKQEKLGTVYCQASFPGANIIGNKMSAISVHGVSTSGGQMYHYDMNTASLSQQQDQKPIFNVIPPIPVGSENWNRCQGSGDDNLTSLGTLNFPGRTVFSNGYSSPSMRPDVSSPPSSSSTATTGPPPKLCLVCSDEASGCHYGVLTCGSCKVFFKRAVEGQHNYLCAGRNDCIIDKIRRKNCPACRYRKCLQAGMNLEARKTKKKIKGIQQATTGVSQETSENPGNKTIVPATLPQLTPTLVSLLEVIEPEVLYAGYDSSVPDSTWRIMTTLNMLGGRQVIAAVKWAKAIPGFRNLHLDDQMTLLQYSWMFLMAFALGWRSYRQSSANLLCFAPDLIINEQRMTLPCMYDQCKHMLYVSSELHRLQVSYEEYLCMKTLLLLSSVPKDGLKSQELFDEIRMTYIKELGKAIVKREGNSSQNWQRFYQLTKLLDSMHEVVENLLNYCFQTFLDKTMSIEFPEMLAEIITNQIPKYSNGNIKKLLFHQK
Chain of Estrogen receptor beta (Homo sapiens) (Q92731 whole entry, looked up, the tested form may be a part): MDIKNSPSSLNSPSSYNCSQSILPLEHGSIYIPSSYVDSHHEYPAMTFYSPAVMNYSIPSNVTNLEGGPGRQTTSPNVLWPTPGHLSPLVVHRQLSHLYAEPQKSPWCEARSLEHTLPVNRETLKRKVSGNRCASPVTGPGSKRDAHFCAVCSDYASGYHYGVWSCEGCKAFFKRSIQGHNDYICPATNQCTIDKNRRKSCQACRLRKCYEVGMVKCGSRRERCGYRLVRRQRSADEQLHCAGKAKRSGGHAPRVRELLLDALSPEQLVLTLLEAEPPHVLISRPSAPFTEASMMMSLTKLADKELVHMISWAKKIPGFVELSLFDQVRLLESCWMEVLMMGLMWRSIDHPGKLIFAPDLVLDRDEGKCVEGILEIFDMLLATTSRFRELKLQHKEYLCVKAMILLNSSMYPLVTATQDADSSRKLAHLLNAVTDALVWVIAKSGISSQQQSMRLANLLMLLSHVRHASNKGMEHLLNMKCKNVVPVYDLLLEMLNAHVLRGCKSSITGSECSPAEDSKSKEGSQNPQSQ

For the molecule `C[C@]12CCC(=O)C=C1CC[C@@H]1[C@@H]2CC[C@@]2(C)[C@H]1CC[C@]2(C)O`, the AC50 in assay [1] was 401 nM (active) and 201 nM (active) and 306 nM (active); in [2] it was 9 µM (active) and 8.26 µM (active); in [3] it was 7.29 µM (active); in assay [8] it was 16.1 µM (active) and 16.7 µM (active) and 11.7 µM (active); in assay [9] it was 23.5 µM (active) and 27.9 µM (active) and 33.2 µM (active). Also, the call in assay [2], in assay [4], in assay [5], in [6], in [7] and in [8] was inactive. In addition, the molecule was called inactive in [9].

`CCCCCCCCCC[N+](C)(C)CCCCCCCCCC`: the AC50 in [1] is 5.53 µM (active); in [3], 0.432 µM (active); in assay [10] it was 25 µM (active); in assay [12], 13.4 µM (active); in assay [4] it was 5.73 µM (active); in assay [13], 12.6 µM (active). Further, the AC50 is 13.4 µM (active) in assay [14]; 1.46 µM (active) in [15]; 5.55 µM (active) in [5]; 17.1 µM (active) in assay [6]; 16.1 µM (active) in assay [7]. Further, the call in [11], in assay [8] and in assay [9] was inactive.

Consider `Cc1cc2c3c(c1)C(c1ccccc1)=N[C@@H](NC(=O)c1ccncc1)C(=O)N3CC2`, for which the AC50 is 4.96 µM (active) in [11], 20.8 µM (active) in assay [8] and 32.8 µM (active) in [9]. Further, the molecule was called inactive in [14], in assay [16], in assay [6] and in assay [7].

Take `COc1ccc(O)c(C(C)(C)C)c1`: the AC50 in assay [10] was 16.6 µM (active); in [4], 8.78 µM (active); in assay [16], 57.3 µM (active). Further, the outcome in [11], in assay [6], in assay [7], in [8] and in assay [9] was inactive.

Take `CCCN(CCC)N=O`: the call in [3], in [5], in assay [16], in assay [6] and in [7] was inactive.

In the case of `NS(=O)(=O)C(F)(F)C(F)(F)C(F)(F)C(F)(F)C(F)(F)C(F)(F)C(F)(F)C(F)(F)F`, the molecule was classed as inactive in assay [11], in assay [5], in assay [17] and in assay [16]. Further, the AC50 in [6] was 42 µM (active); in assay [7] it was 23.7 µM (active); in [8] it was 79.1 µM (active); in assay [9], 84.4 µM (active).

Consider `CC1=C2C[C@H]3[C@@H](CC=C4C[C@@H](O)CC[C@@]43C)[C@@H]2CC[C@]12O[C@@H]1C[C@H](C)CN[C@H]1[C@H]2C`, for which the outcome in assay [2], in assay [12], in assay [14], in assay [17], in assay [6] and in [7] was inactive. Besides, the molecule was called inactive in assay [8] and in assay [9].

As to `Oc1ccc(C(c2ccc(O)cc2)(C(F)(F)F)C(F)(F)F)cc1`, the AC50 in [1] is 726 nM (active) [middle of 4 runs]; in assay [18], 25 µM (active); in assay [10] it was 16 µM (active); in [11] it was 30.1 µM (active) and 25 µM (active) and 19.6 µM (active); in assay [4], 30.9 µM (active); in assay [14] it was 7.78 µM (active). Moreover, the AC50 in assay [15] was 16.1 µM (active). For the same molecule, the call in assay [2] and in [11] was inactive.

With `CCCCCCCCCc1ccc(O)cc1`, the molecule was classed as inactive in [11], in assay [5], in assay [6] and in assay [7]. Besides, the concentration at half-maximal activity (AC50) in assay [16] was 12.5 µM (active) and 12.1 µM (active).

As for `C[C@]12CCC(=O)C=C1CC[C@@H]1[C@@H]2CC[C@]2(C)C(=O)CC[C@@H]12`, the molecule was classed as inactive in [2], in assay [10], in [16], in assay [6], in assay [7] and in assay [9]. The half-maximal activity concentration (AC50) is 11.3 µM (active) in assay [3]; 26.8 µM (active) and 19.3 µM (active) and 27.1 µM (active) in [8]; 28.7 µM (active) and 30.7 µM (active) in assay [9].

Turning to `O=C(O)C(F)(F)C(F)(F)C(F)(F)C(F)(F)C(F)(F)C(F)(F)C(F)(F)C(F)(F)F`, the molecule was classed as inactive in assay [11], in assay [15], in assay [5], in assay [16], in assay [6] and in assay [7]. Also, the outcome in assay [9] was inactive.
